Experimental data: PubChem BioAssay (EPA / NIEHS)
Records with an inconclusive call do not appear. Active and inactive are the calls of the source. The calls were made as follows, unless noted: active = hit-call score of the fitted dose curve at least 0.9, where 1 is the maximum; inconclusive = response in the unintended direction; inactive = score below 0.9.

Legend:
[1] = ATG_TAL_CIS: Attagene CIS-FACTORIAL HepG2 Assay for human TAL Basal Promoter (AID 2282966; active = hit-call score of the fitted dose curve at least 0.9, where 1 is the maximum; inactive = score below 0.9;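 also: background control endpoint measuring basal TAL promoter reporter mRNA not a specific factor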); details: HepG2 Attagene cis-factorial TAL promoter reporter; actives raise or lower the signal
How it was run: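 Steps: transfect HepG2 with multiple reporter transcription units; dose 24 h; isolate RNA, reverse-transcribe, PCR-amplify, label with 6-FAM, digest with HpaI; resolve by capillary electrophoresis. Bidirectional fitting against DMSO baseline.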

[2] = ATG_TGFb_CIS: Attagene CIS-FACTORIAL HepG2 Assay for human Transforming Growth Factor (TGF) (AID 2282967; active = hit-call score of the fitted dose curve at least 0.9, where 1 is the maximum; inactive = score below 0.9); details: HepG2 Attagene CIS TGFb reporter, mRNA transcription; actives raise or lower the signal
How it was run: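 Liver HepG2 line, cis-factorial reporter panel, 24 h dosing. Quantitation: RT-PCR products labeled with 6-FAM, cut with HpaI, resolved by capillary electrophoresis; DMSO-referenced bidirectional analysis.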

[3] = ATG_VDRE_CIS: Attagene CIS-FACTORIAL HepG2 Assay for human Vitamin D Receptor Element (VDRE) (AID 2282968; active = hit-call score of the fitted dose curve at least 0.9, where 1 is the maximum; inactive = score below 0.9); details: HepG2 VDRE cis-reporter transcription, actives raise or lower the signal
How it was run: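 In transiently transfected HepG2 liver cells, gain or loss of reporter mRNA after 24 h exposure is scored relative to DMSO, using fluorescence detection by capillary electrophoresis of RT-PCR products.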

[4] = target: Nuclear receptor subfamily 1 group I member 3 (Homo sapiens) (UniProt Q14994); assay: ATG_CAR_TRANS: Attagene TRANS-FACTORIAL HepG2 Assay for human Constitutive Androstane Receptor (CAR) (AID 2282969); details: HepG2 Attagene TRANS-FACTORIAL CAR reporter;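 also: activators raise reporter mRNA above DMSO so AC50 marks induction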
Sequence of Nuclear receptor subfamily 1 group I member 3 (Homo sapiens) (Q14994 whole entry, looked up, the tested form may be a part): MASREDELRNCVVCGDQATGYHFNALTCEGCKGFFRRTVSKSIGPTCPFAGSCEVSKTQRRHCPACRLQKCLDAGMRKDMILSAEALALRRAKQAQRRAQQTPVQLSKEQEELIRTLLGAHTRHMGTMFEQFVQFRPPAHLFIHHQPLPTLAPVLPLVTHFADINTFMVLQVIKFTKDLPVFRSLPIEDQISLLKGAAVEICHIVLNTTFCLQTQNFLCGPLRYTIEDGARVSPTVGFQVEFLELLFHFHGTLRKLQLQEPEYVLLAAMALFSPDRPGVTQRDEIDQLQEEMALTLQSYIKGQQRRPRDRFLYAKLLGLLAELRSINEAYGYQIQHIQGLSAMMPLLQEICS
How it was run: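 Readout is reporter mRNA induction, quantified by fluorescent primer extension and capillary electrophoresis after RT-PCR. Cells were HepG2 transiently carrying chimeric NR-Gal4 constructs with GAL4-UAS reporters, treated for 24 h; activity scored upward from DMSO.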

[5] = target: Estrogen receptor (Homo sapiens) (UniProt P03372); assay: ATG_ERa_TRANS: Attagene TRANS-FACTORIAL HepG2 Assay for human Estrogen Receptor alpha (ERa) (AID 2282970); details: HepG2 Attagene TRANS ERa GAL4 reporter, mRNA
Sequence of Estrogen receptor (Homo sapiens) (P03372 whole entry, looked up, the tested form may be a part): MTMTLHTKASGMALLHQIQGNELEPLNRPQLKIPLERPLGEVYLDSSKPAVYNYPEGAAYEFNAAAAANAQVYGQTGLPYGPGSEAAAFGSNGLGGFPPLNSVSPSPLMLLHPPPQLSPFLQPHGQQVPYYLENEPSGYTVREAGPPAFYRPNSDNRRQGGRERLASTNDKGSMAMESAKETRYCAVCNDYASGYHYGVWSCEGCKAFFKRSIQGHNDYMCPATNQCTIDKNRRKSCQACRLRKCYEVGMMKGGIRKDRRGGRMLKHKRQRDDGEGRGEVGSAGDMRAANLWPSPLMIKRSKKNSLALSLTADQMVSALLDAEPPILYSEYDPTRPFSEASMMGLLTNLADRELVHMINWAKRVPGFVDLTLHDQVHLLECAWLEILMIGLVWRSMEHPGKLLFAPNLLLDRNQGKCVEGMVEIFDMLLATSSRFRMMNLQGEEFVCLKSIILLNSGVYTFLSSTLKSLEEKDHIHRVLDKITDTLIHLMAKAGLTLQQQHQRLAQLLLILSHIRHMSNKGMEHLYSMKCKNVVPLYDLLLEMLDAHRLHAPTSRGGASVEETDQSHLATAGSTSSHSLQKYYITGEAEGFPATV
How it was run: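 Multiplexed cell-based reporter format in HepG2: chimeric ERa-Gal4 protein drives GAL4-UAS reporter transcription. Fluorescent reporter mRNA quantified by capillary electrophoresis 24 hours after dosing; endpoint fitted as signal gain against DMSO.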

[6] = target: X-box-binding protein 1 (Homo sapiens) (UniProt P17861); assay: ATG_Xbp1_CIS: Attagene CIS-FACTORIAL HepG2 Assay for human X-box Binding Protein 1 (XBP1) (AID 2282972; active = hit-call score of the fitted dose curve at least 0.9, where 1 is the maximum; inactive = score below 0.9); details: HepG2 XBP1 cis-element reporter, Attagene multiplex; actives raise or lower the signal
Sequence of X-box-binding protein 1 (Homo sapiens) (P17861 whole entry, looked up): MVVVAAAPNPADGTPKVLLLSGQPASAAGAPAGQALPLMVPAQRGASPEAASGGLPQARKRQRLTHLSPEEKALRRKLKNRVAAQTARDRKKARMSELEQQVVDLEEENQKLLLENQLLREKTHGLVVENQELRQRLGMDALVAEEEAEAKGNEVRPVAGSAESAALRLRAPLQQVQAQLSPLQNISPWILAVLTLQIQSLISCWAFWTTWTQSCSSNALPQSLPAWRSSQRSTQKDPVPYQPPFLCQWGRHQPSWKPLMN
How it was run: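 After a 24-hour chemical exposure of HepG2 cells carrying cis-regulated reporters, reporter mRNA levels are assessed. Quantification uses RT-PCR, 6-FAM labelling and capillary electrophoresis. Gain- or loss-of-signal is fitted against DMSO.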

[7] = ATG_M_19_TRANS: Attagene TRANS-FACTORIAL HepG2 Assay for M19 Transcription Factor (Internal Marker) (AID 2282974); details: HepG2 Attagene TRANS-FACTORIAL M19 internal marker reporter
How it was run: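 Background-control readout: after 24 h chemical exposure of transfected HepG2 carrying GAL4-driven reporter units, RNA was reverse-transcribed, amplified, fluorescently labeled and sized by capillary electrophoresis; gain-of-signal fit against DMSO.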

[8] = ATG_Hpa5_TRANS: Attagene TRANS-FACTORIAL HepG2 Assay for human GAL4-Hpa5 Hepatocyte Transcription Factor Basal Promoter (AID 2282975); details: HepG2 Attagene GAL4-Hpa5 transcription reporter;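 also: hits are increases in reporter mRNA over DMSO baseline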
How it was run: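 Basal-promoter GAL4 background control within the HepG2 trans-factorial panel of transiently transfected reporter units. Reporter mRNA is measured 24 h after dosing by RT-PCR and capillary electrophoresis, fitted for gain of signal versus DMSO.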

[9] = target: Bile acid receptor (Homo sapiens) (UniProt Q96RI1); assay: ATG_FXR_TRANS: Attagene TRANS-FACTORIAL HepG2 Assay for Farnesoid X Receptor (FXR) (AID 2282979); details: HepG2 Attagene TRANS FXR-GAL4 reporter transcription;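 also: hits raise reporter mRNA above DMSO so AC50 marks FXR activation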
Sequence of Bile acid receptor (Homo sapiens) (Q96RI1 whole entry, looked up, the tested form may be a part): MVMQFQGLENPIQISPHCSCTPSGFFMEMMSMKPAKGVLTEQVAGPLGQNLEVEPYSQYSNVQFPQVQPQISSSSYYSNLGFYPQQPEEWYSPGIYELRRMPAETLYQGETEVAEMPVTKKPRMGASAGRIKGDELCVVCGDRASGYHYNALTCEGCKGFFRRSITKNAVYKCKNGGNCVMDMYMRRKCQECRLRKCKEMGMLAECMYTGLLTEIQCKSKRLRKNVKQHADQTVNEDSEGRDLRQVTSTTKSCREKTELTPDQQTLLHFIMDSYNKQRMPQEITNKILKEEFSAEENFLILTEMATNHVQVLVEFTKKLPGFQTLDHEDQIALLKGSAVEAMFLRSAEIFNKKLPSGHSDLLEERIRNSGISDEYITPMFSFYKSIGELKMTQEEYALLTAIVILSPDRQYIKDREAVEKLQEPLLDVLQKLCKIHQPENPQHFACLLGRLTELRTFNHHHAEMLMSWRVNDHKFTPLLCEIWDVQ
How it was run: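 After 24 h chemical treatment of transfected HepG2 cells, GAL4-UAS reporter transcripts driven by an exogenous FXR-GAL4 fusion were measured by RT-PCR and capillary electrophoresis. Increases over DMSO were fitted.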

[10] = target: Oxysterols receptor LXR-beta (Homo sapiens) (UniProt P55055); assay: ATG_LXRb_TRANS: Attagene TRANS-FACTORIAL HepG2 Assay for human Liver X Receptor beta (LXRb) (AID 2282981); details: HepG2 Attagene TRANS GAL4-LXRb reporter, mRNA
Sequence of Oxysterols receptor LXR-beta (Homo sapiens) (P55055 whole entry, looked up, the tested form may be a part): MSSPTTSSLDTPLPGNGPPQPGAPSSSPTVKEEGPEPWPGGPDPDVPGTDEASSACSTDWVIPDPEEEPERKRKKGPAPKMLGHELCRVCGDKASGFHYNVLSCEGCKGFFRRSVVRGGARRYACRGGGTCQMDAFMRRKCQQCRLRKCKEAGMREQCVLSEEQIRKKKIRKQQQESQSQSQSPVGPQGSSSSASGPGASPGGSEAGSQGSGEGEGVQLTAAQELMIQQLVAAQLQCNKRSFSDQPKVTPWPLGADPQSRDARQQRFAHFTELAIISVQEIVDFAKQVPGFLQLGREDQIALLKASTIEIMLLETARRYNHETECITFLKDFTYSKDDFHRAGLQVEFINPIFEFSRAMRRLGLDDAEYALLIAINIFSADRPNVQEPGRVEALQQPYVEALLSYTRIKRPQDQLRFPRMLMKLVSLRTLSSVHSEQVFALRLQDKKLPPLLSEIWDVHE
How it was run: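 Cells: HepG2, transiently transfected with GAL4-UAS reporter units plus LXRb-Gal4 fusion. Treatment: 24 h. Detection: reporter mRNA by RT-PCR, 6-FAM labelling, HpaI digestion, capillary electrophoresis.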

[11] = ATG_M_32_TRANS: Attagene TRANS-FACTORIAL HepG2 Assay for M32 Transcription Factor (Internal Marker) (AID 2282984); details: HepG2 Attagene TRANS M32 internal marker reporter
How it was run: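 Using transiently transfected HepG2 cells exposed to test chemicals for 24 h, reporter transcripts are converted to labelled cDNA fragments and quantified by capillary electrophoresis. DMSO defines the activity baseline.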

[12] = target: Transcriptional activator Myb (Homo sapiens) (UniProt P10242); assay: ATG_Myb_CIS: Attagene CIS-FACTORIAL HepG2 Assay for human Myeloblastosis (Myb) Proto-Oncogene Transcription Factor (AID 2282986; active = hit-call score of the fitted dose curve at least 0.9, where 1 is the maximum; inactive = score below 0.9); details: HepG2 Attagene CIS-FACTORIAL Myb reporter transcription; actives raise or lower the signal
Sequence of Transcriptional activator Myb (Homo sapiens) (P10242 whole entry, looked up): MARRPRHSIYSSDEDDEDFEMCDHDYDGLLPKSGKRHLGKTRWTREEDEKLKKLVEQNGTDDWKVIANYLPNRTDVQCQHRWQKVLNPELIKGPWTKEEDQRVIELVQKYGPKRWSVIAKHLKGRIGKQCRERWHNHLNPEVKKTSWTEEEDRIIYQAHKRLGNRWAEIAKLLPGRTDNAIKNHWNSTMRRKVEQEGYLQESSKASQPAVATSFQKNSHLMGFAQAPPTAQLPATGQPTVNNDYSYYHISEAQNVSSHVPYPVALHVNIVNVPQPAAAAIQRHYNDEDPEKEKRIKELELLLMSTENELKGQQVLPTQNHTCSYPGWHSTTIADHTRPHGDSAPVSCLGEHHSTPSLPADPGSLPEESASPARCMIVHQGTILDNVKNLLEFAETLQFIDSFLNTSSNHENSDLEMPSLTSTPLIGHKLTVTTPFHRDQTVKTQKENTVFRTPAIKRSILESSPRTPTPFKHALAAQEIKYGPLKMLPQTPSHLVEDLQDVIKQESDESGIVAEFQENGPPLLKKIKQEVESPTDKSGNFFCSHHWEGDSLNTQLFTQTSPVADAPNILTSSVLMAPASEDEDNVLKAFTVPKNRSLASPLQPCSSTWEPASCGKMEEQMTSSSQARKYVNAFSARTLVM
How it was run: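 Reporter mRNA is quantified by RT-PCR and capillary electrophoresis 24 h after dosing HepG2 cells transfected with cis-regulated reporter units, which track endogenous transcription factor activity. Gain and loss of signal are fitted versus DMSO baseline.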

[13] = target: Nuclear respiratory factor 1 (Homo sapiens) (UniProt Q16656); assay: ATG_NRF1_CIS: Attagene CIS-FACTORIAL HepG2 Assay for human Nuclear Respiratory Factor 1 (NRF1) Orphan Gene (AID 2282987; active = hit-call score of the fitted dose curve at least 0.9, where 1 is the maximum; inactive = score below 0.9); details: HepG2 NRF1 cis-element reporter, Attagene multiplex; actives raise or lower the signal
Sequence of Nuclear respiratory factor 1 (Homo sapiens) (Q16656 whole entry, looked up): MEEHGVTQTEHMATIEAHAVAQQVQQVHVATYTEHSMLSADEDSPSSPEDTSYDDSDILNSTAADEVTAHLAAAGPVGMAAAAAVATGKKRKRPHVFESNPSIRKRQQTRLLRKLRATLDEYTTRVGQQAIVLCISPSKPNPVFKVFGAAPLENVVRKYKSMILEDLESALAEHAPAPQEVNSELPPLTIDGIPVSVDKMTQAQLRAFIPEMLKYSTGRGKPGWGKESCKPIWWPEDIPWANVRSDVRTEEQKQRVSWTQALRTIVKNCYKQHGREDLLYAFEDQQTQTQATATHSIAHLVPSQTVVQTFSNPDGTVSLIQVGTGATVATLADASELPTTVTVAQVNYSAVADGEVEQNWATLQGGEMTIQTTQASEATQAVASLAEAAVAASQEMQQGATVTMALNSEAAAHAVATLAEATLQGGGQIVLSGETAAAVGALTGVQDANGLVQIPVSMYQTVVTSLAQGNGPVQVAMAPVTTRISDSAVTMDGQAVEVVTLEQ
How it was run: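 Endogenous NRF1-driven reporter transcription in transfected HepG2 cells after 24 h treatment. Readout: RT-PCR products, 6-FAM labelled and resolved by capillary electrophoresis; changes fitted both directions relative to DMSO.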

[14] = target: Oxysterols receptor LXR-alpha (Homo sapiens) (UniProt Q13133); assay: ATG_LXRa_TRANS: Attagene TRANS-FACTORIAL HepG2 Assay for human Liver X Receptor alpha (LXRa) (AID 2282980); details: HepG2 Attagene TRANS reporter, LXRa transactivation
Sequence of Oxysterols receptor LXR-alpha (Homo sapiens) (Q13133 whole entry, looked up, the tested form may be a part): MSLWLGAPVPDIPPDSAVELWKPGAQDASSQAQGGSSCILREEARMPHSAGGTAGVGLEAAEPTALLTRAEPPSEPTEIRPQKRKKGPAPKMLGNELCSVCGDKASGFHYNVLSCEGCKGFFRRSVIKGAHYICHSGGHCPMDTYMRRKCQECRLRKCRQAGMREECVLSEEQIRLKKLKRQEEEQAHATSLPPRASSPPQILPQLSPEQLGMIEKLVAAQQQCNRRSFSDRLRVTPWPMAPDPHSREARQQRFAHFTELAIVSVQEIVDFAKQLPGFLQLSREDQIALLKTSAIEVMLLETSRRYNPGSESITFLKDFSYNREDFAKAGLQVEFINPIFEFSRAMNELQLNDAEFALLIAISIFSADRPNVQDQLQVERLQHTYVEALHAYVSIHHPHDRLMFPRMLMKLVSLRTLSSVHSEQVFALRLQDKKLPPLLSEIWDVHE
How it was run: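 In this multiplexed TRANS system, compounds act on HepG2 cells carrying GAL4-UAS reporter units and a receptor-GAL4 fusion for 24 h. Induced reporter RNA is amplified, fluorescently labelled and sized by capillary electrophoresis, with DMSO as baseline.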

[15] = target: Nuclear receptor subfamily 4 group A member 2 (Homo sapiens) (UniProt P43354); assay: ATG_NURR1_TRANS: Attagene TRANS-FACTORIAL HepG2 Assay for human Nuclear Receptor Related Protein 1 (NURR1) (AID 2282985); details: HepG2 Attagene TRANS reporter, mRNA readout
Sequence of Nuclear receptor subfamily 4 group A member 2 (Homo sapiens) (P43354 whole entry, looked up): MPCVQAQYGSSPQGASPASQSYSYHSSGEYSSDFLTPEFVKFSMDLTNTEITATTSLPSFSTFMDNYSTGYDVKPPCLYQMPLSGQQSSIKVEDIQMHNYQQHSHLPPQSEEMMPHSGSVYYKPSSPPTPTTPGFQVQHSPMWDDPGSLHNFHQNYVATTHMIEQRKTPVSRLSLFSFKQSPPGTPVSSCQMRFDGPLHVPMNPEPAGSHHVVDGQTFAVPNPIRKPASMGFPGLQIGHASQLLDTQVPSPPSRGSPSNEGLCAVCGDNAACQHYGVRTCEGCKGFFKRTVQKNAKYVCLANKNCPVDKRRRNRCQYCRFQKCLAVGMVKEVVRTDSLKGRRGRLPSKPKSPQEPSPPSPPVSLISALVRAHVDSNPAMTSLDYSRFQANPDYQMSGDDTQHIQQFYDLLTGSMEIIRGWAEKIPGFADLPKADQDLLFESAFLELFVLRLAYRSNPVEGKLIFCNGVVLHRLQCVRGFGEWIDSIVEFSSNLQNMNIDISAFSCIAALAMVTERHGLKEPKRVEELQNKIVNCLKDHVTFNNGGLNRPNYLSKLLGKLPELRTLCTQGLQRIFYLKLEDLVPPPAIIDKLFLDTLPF
How it was run: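 Cells: HepG2, transiently transfected. Exposure: 24 h. Detection: fluorescence of labelled RT-PCR products separated by capillary electrophoresis; upward fit versus DMSO.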

[16] = ATG_M_06_TRANS: Attagene TRANS-FACTORIAL HepG2 Assay for M06 Transcription Factor (Internal Marker) (AID 2282983); details: HepG2 Attagene TRANS M06 internal marker reporter;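 also: reporter transcript level by RT-PCR then capillary electrophoresis fluorescence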
How it was run: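 Internal-marker background readout from a multiplexed TRANS reporter system in HepG2; 24 h dosing; mRNA induction quantified by RT-PCR plus capillary electrophoresis fluorescence; DMSO as negative control and baseline.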

| Compound | outcome [1] | outcome [2] | outcome [3] | outcome [4] | outcome [5] | outcome [6] | outcome [7] | outcome [8] | outcome [9] | outcome [10] | outcome [11] | outcome [12] | outcome [13] | AC50 [3] | AC50 [5] | outcome [14] | outcome [15] | outcome [16] | AC50 [14] | AC50 [10] |
| --- | --- | --- | --- | --- | --- | --- | --- | --- | --- | --- | --- | --- | --- | --- | --- | --- | --- | --- | --- | --- |
| COCC(=O)N(c1c(C)cccc1C)C(C)C(=O)OC (centres undefined) | inactive | inactive | inactive | inactive | inactive | inactive | inactive | inactive | inactive | inactive | inactive | inactive | inactive |  |  |  |  |  |  |  |
| CC(C)(C)C(=O)C(Oc1ccc(Cl)cc1)n1cncn1 (centres undefined) | inactive | inactive |  | inactive |  | inactive | inactive | inactive |  | inactive | inactive |  | inactive | 34.4 µM (active) | 18.5 µM (active) | inactive |  |  |  |  |
| CC1(C)CON(Cc2ccccc2Cl)C1=O | inactive | inactive |  | inactive |  | inactive | inactive | inactive |  | inactive | inactive | inactive | inactive | 13.2 µM (active) | 66.7 µM (active) | inactive |  |  |  |  |
| O=c1n(Cl)c(=O)n(Cl)c(=O)n1Cl | inactive | inactive | inactive | inactive | inactive | inactive | inactive | inactive |  | inactive |  |  | inactive |  |  | inactive | inactive |  |  |  |
| CCCCC(C#N)(Cn1cncn1)c1ccc(Cl)cc1 (centres undefined) | inactive | inactive |  | inactive | inactive | inactive |  | inactive |  | inactive | inactive |  | inactive |  |  |  | inactive | inactive |  |  |
| CC(C)C1(C)N=C(c2ncccc2C(=O)O)NC1=O (centres undefined) | inactive | inactive | inactive | inactive | inactive | inactive | inactive | inactive | inactive | inactive |  |  | inactive |  |  | inactive |  |  |  |  |
| CCSC(=O)N1CCCCCC1 | inactive | inactive | inactive | inactive | inactive | inactive | inactive | inactive |  | inactive | inactive |  | inactive |  |  | inactive | inactive |  |  |  |
| N#Cc1c(Cl)cccc1Cl | inactive | inactive |  | inactive | inactive | inactive | inactive | inactive |  | inactive | inactive |  | inactive |  |  | inactive |  |  |  |  |
| CCOP(=S)(OCC)Oc1nc(Cl)n(C(C)C)n1 | inactive | inactive |  |  |  | inactive |  | inactive |  |  | inactive |  | inactive | 5.61 µM (active) | 29.9 µM (active) |  | inactive | inactive | 14.9 µM (active) | 16.4 µM (active) |
